Among the data in article PMC11102866, “Nucleosome-bound NR5A2 structure reveals pioneer factor mechanism by DNA minor groove anchor competition” are binding signal values, retold here.

B1: 127 (nucleosome)
DNA 1: ATCCTGGAGAATCCCGGTGCCGAGGCCGCTCAATTGGTCGTAGACAGCTCTAGCACCGCTTAAACGCACGTACGCGCTGTCCCCCGCGTTTTAACCGCCAAGGGGATTACTCCCTAGTCTCCAGGCACGTCAAGGCCATATACATCCTGTGAT
DNA 2: ATCACAGGATGTATATGGCCTTGACGTGCCTGGAGACTAGGGAGTAATCCCCTTGGCGGTTAAAACGCGGGGGACAGCGCGTACGTGCGTTTAAGCGGTGCTAGAGCTGTCTACGACCAATTGAGCGGCCTCGGCACCGGGATTCTCCAGGAT
modifications: reconstituted with mouse histones H2A, H2B, H3.3 and H4
B2: 17 (nucleosome)
DNA 1: ATCCTGGAGAATCCCGGTGTCAAGGCCACTCAATTGGTCGTAGACAGCTCTAGCACCGCTTAAACGCACGTACGCGCTGTCCCCCGCGTTTTAACCGCCAAGGGGATTACTCCCTAGTCTCCAGGCACGTGTCAGATATATACATCCTGTGAT
DNA 2: ATCACAGGATGTATATATCTGACACGTGCCTGGAGACTAGGGAGTAATCCCCTTGGCGGTTAAAACGCGGGGGACAGCGCGTACGTGCGTTTAAGCGGTGCTAGAGCTGTCTACGACCAATTGAGTGGCCTTGACACCGGGATTCTCCAGGAT
modifications: reconstituted with mouse histones H2A, H2B, H3.3 and H4
B3: 133 (nucleosome)
DNA 1: ATCCTGGAGAATCCCGGTGCCGAGGCCGCTCAATTGGTCGTAGACAGCTCTAGCACCGCTTAAACGCACGTACGCGCTGTCCCCCGCGTTTTAACCGCCAAGGGGATTACTCCCTAGTCTCCAGGCACGTGTCAGTCAAGGCCATCCTGTGAT
DNA 2: ATCACAGGATGGCCTTGACTGACACGTGCCTGGAGACTAGGGAGTAATCCCCTTGGCGGTTAAAACGCGGGGGACAGCGCGTACGTGCGTTTAAGCGGTGCTAGAGCTGTCTACGACCAATTGAGCGGCCTCGGCACCGGGATTCTCCAGGAT
modifications: reconstituted with mouse histones H2A, H2B, H3.3 and H4
B4: 129 (nucleosome)
DNA 1: ATCCTGGAGAATCCCGGTGCCGAGGCCGCTCAATTGGTCGTAGACAGCTCTAGCACCGCTTAAACGCACGTACGCGCTGTCCCCCGCGTTTTAACCGCCAAGGGGATTACTCCCTAGTCTCCAGGCACGTGTCAAGGCCATACATCCTGTGAT
DNA 2: ATCACAGGATGTATGGCCTTGACACGTGCCTGGAGACTAGGGAGTAATCCCCTTGGCGGTTAAAACGCGGGGGACAGCGCGTACGTGCGTTTAAGCGGTGCTAGAGCTGTCTACGACCAATTGAGCGGCCTCGGCACCGGGATTCTCCAGGAT
modifications: reconstituted with mouse histones H2A, H2B, H3.3 and H4
B5: 128 (nucleosome)
DNA 1: ATCCTGGAGAATCCCGGTGCCGAGGCCGCTCAATTGGTCGTAGACAGCTCTAGCACCGCTTAAACGCACGTACGCGCTGTCCCCCGCGTTTTAACCGCCAAGGGGATTACTCCCTAGTCTCCAGGCACGTTCAAGGCCAATACATCCTGTGAT
DNA 2: ATCACAGGATGTATTGGCCTTGAACGTGCCTGGAGACTAGGGAGTAATCCCCTTGGCGGTTAAAACGCGGGGGACAGCGCGTACGTGCGTTTAAGCGGTGCTAGAGCTGTCTACGACCAATTGAGCGGCCTCGGCACCGGGATTCTCCAGGAT
modifications: reconstituted with mouse histones H2A, H2B, H3.3 and H4
B6: 134 (nucleosome)
DNA 1: ATCCTGGAGAATCCCGGTGCCGAGGCCGCTCAATTGGTCGTAGACAGCTCTAGCACCGCTTAAACGCACGTACGCGCTGTCCCCCGCGTTTTAACCGCCAAGGGGATTACTCCCTAGTCTCCAGGCACGTGTCAGATCAAGGCCACCTGTGAT
DNA 2: ATCACAGGTGGCCTTGATCTGACACGTGCCTGGAGACTAGGGAGTAATCCCCTTGGCGGTTAAAACGCGGGGGACAGCGCGTACGTGCGTTTAAGCGGTGCTAGAGCTGTCTACGACCAATTGAGCGGCCTCGGCACCGGGATTCTCCAGGAT
modifications: reconstituted with mouse histones H2A, H2B, H3.3 and H4
B7: 135 (nucleosome)
DNA 1: ATCCTGGAGAATCCCGGTGCCGAGGCCGCTCAATTGGTCGTAGACAGCTCTAGCACCGCTTAAACGCACGTACGCGCTGTCCCCCGCGTTTTAACCGCCAAGGGGATTACTCCCTAGTCTCCAGGCACGTGTCAGATTCAAGGCCACTGTGAT
DNA 2: ATCACAGTGGCCTTGAATCTGACACGTGCCTGGAGACTAGGGAGTAATCCCCTTGGCGGTTAAAACGCGGGGGACAGCGCGTACGTGCGTTTAAGCGGTGCTAGAGCTGTCTACGACCAATTGAGCGGCCTCGGCACCGGGATTCTCCAGGAT
modifications: reconstituted with mouse histones H2A, H2B, H3.3 and H4
B8: 139 (nucleosome)
DNA 1: ATCCTGGAGAATCCCGGTGCCGAGGCCGCTCAATTGGTCGTAGACAGCTCTAGCACCGCTTAAACGCACGTACGCGCTGTCCCCCGCGTTTTAACCGCCAAGGGGATTACTCCCTAGTCTCCAGGCACGTGTCAGATATATTCAAGGCCAGAT
DNA 2: ATCTGGCCTTGAATATATCTGACACGTGCCTGGAGACTAGGGAGTAATCCCCTTGGCGGTTAAAACGCGGGGGACAGCGCGTACGTGCGTTTAAGCGGTGCTAGAGCTGTCTACGACCAATTGAGCGGCCTCGGCACCGGGATTCTCCAGGAT
modifications: reconstituted with mouse histones H2A, H2B, H3.3 and H4
B9: 132 (nucleosome)
DNA 1: ATCCTGGAGAATCCCGGTGCCGAGGCCGCTCAATTGGTCGTAGACAGCTCTAGCACCGCTTAAACGCACGTACGCGCTGTCCCCCGCGTTTTAACCGCCAAGGGGATTACTCCCTAGTCTCCAGGCACGTGTCATCAAGGCCAATCCTGTGAT
DNA 2: ATCACAGGATTGGCCTTGATGACACGTGCCTGGAGACTAGGGAGTAATCCCCTTGGCGGTTAAAACGCGGGGGACAGCGCGTACGTGCGTTTAAGCGGTGCTAGAGCTGTCTACGACCAATTGAGCGGCCTCGGCACCGGGATTCTCCAGGAT
modifications: reconstituted with mouse histones H2A, H2B, H3.3 and H4
B10: 138 (nucleosome)
DNA 1: ATCCTGGAGAATCCCGGTGCCGAGGCCGCTCAATTGGTCGTAGACAGCTCTAGCACCGCTTAAACGCACGTACGCGCTGTCCCCCGCGTTTTAACCGCCAAGGGGATTACTCCCTAGTCTCCAGGCACGTGTCAGATATATCAAGGCCATGAT
DNA 2: ATCATGGCCTTGATATATCTGACACGTGCCTGGAGACTAGGGAGTAATCCCCTTGGCGGTTAAAACGCGGGGGACAGCGCGTACGTGCGTTTAAGCGGTGCTAGAGCTGTCTACGACCAATTGAGCGGCCTCGGCACCGGGATTCTCCAGGAT
modifications: reconstituted with mouse histones H2A, H2B, H3.3 and H4
B11: 137 (nucleosome)
DNA 1: ATCCTGGAGAATCCCGGTGCCGAGGCCGCTCAATTGGTCGTAGACAGCTCTAGCACCGCTTAAACGCACGTACGCGCTGTCCCCCGCGTTTTAACCGCCAAGGGGATTACTCCCTAGTCTCCAGGCACGTGTCAGATATTCAAGGCCAGTGAT
DNA 2: ATCACTGGCCTTGAATATCTGACACGTGCCTGGAGACTAGGGAGTAATCCCCTTGGCGGTTAAAACGCGGGGGACAGCGCGTACGTGCGTTTAAGCGGTGCTAGAGCTGTCTACGACCAATTGAGCGGCCTCGGCACCGGGATTCTCCAGGAT
modifications: reconstituted with mouse histones H2A, H2B, H3.3 and H4
B12: 15 (nucleosome)
DNA 1: ATCCTGGAGAATCCCGGTCAAGGCCACGCTCAATTGGTCGTAGACAGCTCTAGCACCGCTTAAACGCACGTACGCGCTGTCCCCCGCGTTTTAACCGCCAAGGGGATTACTCCCTAGTCTCCAGGCACGTGTCAGATATATACATCCTGTGAT
DNA 2: ATCACAGGATGTATATATCTGACACGTGCCTGGAGACTAGGGAGTAATCCCCTTGGCGGTTAAAACGCGGGGGACAGCGCGTACGTGCGTTTAAGCGGTGCTAGAGCTGTCTACGACCAATTGAGCGTGGCCTTGACCGGGATTCTCCAGGAT
modifications: reconstituted with mouse histones H2A, H2B, H3.3 and H4
B13: 16 (nucleosome)
DNA 1: ATCCTGGAGAATCCCGGTTCAAGGCCAGCTCAATTGGTCGTAGACAGCTCTAGCACCGCTTAAACGCACGTACGCGCTGTCCCCCGCGTTTTAACCGCCAAGGGGATTACTCCCTAGTCTCCAGGCACGTGTCAGATATATACATCCTGTGAT
DNA 2: ATCACAGGATGTATATATCTGACACGTGCCTGGAGACTAGGGAGTAATCCCCTTGGCGGTTAAAACGCGGGGGACAGCGCGTACGTGCGTTTAAGCGGTGCTAGAGCTGTCTACGACCAATTGAGCTGGCCTTGAACCGGGATTCTCCAGGAT
modifications: reconstituted with mouse histones H2A, H2B, H3.3 and H4
B14: 130 (nucleosome)
DNA 1: ATCCTGGAGAATCCCGGTGCCGAGGCCGCTCAATTGGTCGTAGACAGCTCTAGCACCGCTTAAACGCACGTACGCGCTGTCCCCCGCGTTTTAACCGCCAAGGGGATTACTCCCTAGTCTCCAGGCACGTGTTCAAGGCCAACATCCTGTGAT
DNA 2: ATCACAGGATGTTGGCCTTGAACACGTGCCTGGAGACTAGGGAGTAATCCCCTTGGCGGTTAAAACGCGGGGGACAGCGCGTACGTGCGTTTAAGCGGTGCTAGAGCTGTCTACGACCAATTGAGCGGCCTCGGCACCGGGATTCTCCAGGAT
modifications: reconstituted with mouse histones H2A, H2B, H3.3 and H4
B15: 131 (nucleosome)
DNA 1: ATCCTGGAGAATCCCGGTGCCGAGGCCGCTCAATTGGTCGTAGACAGCTCTAGCACCGCTTAAACGCACGTACGCGCTGTCCCCCGCGTTTTAACCGCCAAGGGGATTACTCCCTAGTCTCCAGGCACGTGTCTCAAGGCCACATCCTGTGAT
DNA 2: ATCACAGGATGTGGCCTTGAGACACGTGCCTGGAGACTAGGGAGTAATCCCCTTGGCGGTTAAAACGCGGGGGACAGCGCGTACGTGCGTTTAAGCGGTGCTAGAGCTGTCTACGACCAATTGAGCGGCCTCGGCACCGGGATTCTCCAGGAT
modifications: reconstituted with mouse histones H2A, H2B, H3.3 and H4

The target in the first assay is NR5A2 wild type;histone octamer (Homo sapiens;, UniProt O00482;C0HKE1;Q6ZWY9;P84244;P62806 1-541;2-130;2-126;2-136;2-103, |). The assay can be described thus: SeEN-seq (EMSA of nucleosome library followed by sequencing); 0.8 uM human NR5A2; 20 mM Tris-HCl pH 7.5, 120 mM NaCl, 1 mM MgCl2, 10 uM ZnCl2, 1 mM DTT, 100 ug/ml BSA, room temperature, 30 min; 0.1 uM nucleosome library; high values mean tight binding. For orientation: Mobility shift assays separate free from complexed probe on a gel.
As for B1, the binding signal is 4.33 log2 enrichment (bound/unbound, relative to Widom 601).

Turning to B2, the binding signal was 1.96 log2 enrichment (bound/unbound, relative to Widom 601).

B3: the binding signal is 4.27 log2 enrichment (bound/unbound, relative to Widom 601).

As for B4, the binding signal was 2.87 log2 enrichment (bound/unbound, relative to Widom 601).

For the molecule B5, the binding signal was 5.29 log2 enrichment (bound/unbound, relative to Widom 601).

Take B6: the binding signal was 5.2 log2 enrichment (bound/unbound, relative to Widom 601).

Take B7: the binding signal was 7.68 log2 enrichment (bound/unbound, relative to Widom 601).

For the molecule B8, the binding signal was 8.13 log2 enrichment (bound/unbound, relative to Widom 601).

As for B9, the binding signal is 3.78 log2 enrichment (bound/unbound, relative to Widom 601).

For the molecule B10, the binding signal is 7.13 log2 enrichment (bound/unbound, relative to Widom 601).

Turning to B11, the binding signal is 6.9 log2 enrichment (bound/unbound, relative to Widom 601).

For the molecule B12, the binding signal is 1.12 log2 enrichment (bound/unbound, relative to Widom 601).

As for B13, the binding signal is 1.52 log2 enrichment (bound/unbound, relative to Widom 601).

Turning to B14, the binding signal was 1.7 log2 enrichment (bound/unbound, relative to Widom 601).

On to B15, for which the binding signal is 3.61 log2 enrichment (bound/unbound, relative to Widom 601).

In another assay the target is mouse Nr5a2 wild type;histone octamer (Mus musculus;, UniProt P45448;C0HKE1;Q6ZWY9;P84244;P62806 1-560;2-130;2-126;2-136;2-103, |). The assay can be described thus: SeEN-seq (EMSA of nucleosome library followed by sequencing); 1.2 uM mouse Nr5a2; 20 mM Tris-HCl pH 7.5, 120 mM NaCl, 1 mM MgCl2, 10 uM ZnCl2, 1 mM DTT, 100 ug/ml BSA, room temperature, 30 min; 0.1 uM nucleosome library; high values mean tight binding.
On to B1, for which the binding signal is 3.32 log2 enrichment (bound/unbound, relative to Widom 601).

For the molecule B2, the binding signal was 1.98 log2 enrichment (bound/unbound, relative to Widom 601).

As to B3, the binding signal is 3.65 log2 enrichment (bound/unbound, relative to Widom 601).

Take B4: the binding signal is 2.23 log2 enrichment (bound/unbound, relative to Widom 601).

For the molecule B5, the binding signal was 4.1 log2 enrichment (bound/unbound, relative to Widom 601).

Take B6: the binding signal was 3.67 log2 enrichment (bound/unbound, relative to Widom 601).

As for B7, the binding signal is 5.73 log2 enrichment (bound/unbound, relative to Widom 601).

As to B8, the binding signal was 5.56 log2 enrichment (bound/unbound, relative to Widom 601).

For the molecule B9, the binding signal is 3.09 log2 enrichment (bound/unbound, relative to Widom 601).

For B10, the binding signal is 5.66 log2 enrichment (bound/unbound, relative to Widom 601).

As for B11, the binding signal was 5.78 log2 enrichment (bound/unbound, relative to Widom 601).

As to B12, the binding signal was 1.33 log2 enrichment (bound/unbound, relative to Widom 601).

On to B13, for which the binding signal is 1.81 log2 enrichment (bound/unbound, relative to Widom 601).

Turning to B14, the binding signal was 1.35 log2 enrichment (bound/unbound, relative to Widom 601).

As for B15, the binding signal is 3.22 log2 enrichment (bound/unbound, relative to Widom 601).
